The values below come from PubChem BioAssay (EPA / NIEHS).

Active and inactive are the calls of the source. Rule for the calls: active = hit-call score of the fitted dose curve at least 0.9, where 1 is the maximum; inactive = score below 0.9.

In general, AC50 refers to the concentration at which the activity in the assay is half-maximal.

Read-out in the assay: Urokinase-type plasminogen activator receptor (uPAR), PLAUR (gene 5329)
Kind of assay: BSK_4H_uPAR: BioMAP Diversity Plus: 4H Assay for Urokinase-type plasminogen activator receptor (uPAR) Biomarker Activity (AID 2283030). The note with it: primary human endothelial cells (HUVEC); actives raise or lower the signal. As for the experimental part:
BSK_4H is a cell-based, multiplexed-readout assay that uses umbilical vein endothelium, a human vascular primary cell, with measurements taken at 24 hours after chemical dosing in a 96-well plate.BSK_4HAR is an assay component measured in the BSK_4H assay. It measures uPAR antibody related to regulation of gene expression using ELISA technology.Data from the assay component BSK_4HAR was analyzed into 1 assay endpoint. This assay endpoint, BSK_4HAR, was analyzed with bidirectional fitting relative to DMSO as the negative control and baseline of activity. Using a type of binding reporter, gain or loss-of-signal activity can be used to understand changes in the signaling as they relate to the gene PLAUR. Furthermore, this assay endpoint can be referred to as a primary readout, because this assay has produced multiple assay endpoints where this one serves a signaling function. To generalize the intended target to other relatable targets, this assay endpoint is annotated to the cytokine intended target family, where the subfamily is plasmogen activator.
The levels of cell surface (or secreted, indicated by the prefix "s") biomarker endpoints were measured by ELISA. Overt cytotoxicity to cells in confluent adherent cultures (all systems other than the BT system) was assessed by measuring total protein levels using sulforhodamine B (SRB) staining in parallel cultures at the time of biomarker measurements, indicated as SRB endpoints. For proliferation assays for adherent cell types, individual cell types are cultured at sub-confluence and relative cell numbers quantified by SRB staining at time points optimized for each system (48 h: 3C and CASM3C systems; 72 h: BT and HDF3CGF systems; 96 h: SAg system). SRB was performed by staining cells with 0.1% SRB after fixation with 10% TCA and reading wells at 560 nm.Viability and proliferation of PBMC (T cells) was quantified by Alamar Blue reduction for the SAg and BT systems. For PBMC viability (referred to as PBMC Cytotoxicity within the assay endpoint names), cells were plated (75,000/well in a 96-well plate) and then chemical samples added for 1 h before addition of activators, SEB and TSST-1 (20 ng/mL final concentration each). Cells were incubated for 90 h. Then, Alamar Blue (20 uL/well) (Invitrogen, Cat DAL1100) was added for 6 h, and the plates were read with a fluorescence microplate reader at 546/580 nm (excitation/emission). For PBMC proliferation, cells were plated and activated as above but incubated for only 16 h prior to addition of Alamar Blue. Plates were read after 6 h.
On to `CCN(CC)N=O`, for which the outcome was inactive.

Take `CN(C)c1ccccc1`: the outcome was inactive.

For `C[N+](C)(C)CC1CO1` (stereo not given), the outcome was inactive.

In the case of `c1ccc(N=Nc2ccccc2)cc1`, the outcome was inactive.

For `ClC1=C(Cl)[C@]2(Cl)[C@H]3[C@H]([C@@H]4C=C[C@H]3C4)[C@@]1(Cl)C2(Cl)Cl`, the AC50 was 32.3 µM (active).

`CN(C)c1ccc(C(=O)c2ccc(N(C)C)cc2)cc1`: the outcome was inactive.

For the compound `CCOc1cccc(C2(N3CCN(c4ccccc4)CC3)CCC(C)CC2)c1` (stereo not given), the result was inactive.

As to `c1ccc(C2CO2)cc1` (stereo not given), the result was inactive.

Turning to `C[C@]12C=CC3=C4CCC(=O)C=C4CC[C@H]3[C@@H]1CC[C@@H]2O`, the concentration at half-maximal activity (AC50) is 16 µM (active).

`O=C(Nc1ccccc1)c1ccccc1I`: the result was inactive.

`CCCCOC(=O)c1ccccc1C(=O)OCc1ccccc1`: the outcome was inactive.

For the compound `Nc1ccc(Cl)cc1N`, the result was inactive.

As to `Cc1ccc(N)c(N)c1`, the outcome was inactive.

Turning to `O=C(O)C1C2CCC(O2)C1C(=O)O` (stereo not given), the AC50 is 18.6 µM (active).

For `CC(C)N(Cc1ccccc1)C(=O)C(C)(C)C`, the result was inactive.

With `Clc1ccc(Cl)c(Cl)c1`, the result was inactive.

Consider `CCCCCCCCOC(=O)c1ccc(C(=O)OCCCCCCCC)c(C(=O)OCCCCCCCC)c1`, for which the result was inactive.

`CC(C)COC(=O)c1ccccc1C(=O)OCC(C)C`: the outcome was inactive.

As for `N#CC(Br)(Br)C(N)=O`, the result was inactive.

`CCC12COCN1COC2`: the outcome was inactive.

As to `CCC[CH2][Sn]([Cl])([CH2]CCC)[CH2]CCC`, the AC50 was 0.148 µM (active).

For the compound `O=C(N[C@H](c1ccccc1)[C@@H]1CN2CCC1CC2)c1c(Cl)ccc(C(F)(F)F)c1Cl`, the AC50 was 17.3 µM (active).

As for `c1ccc2c(c1)-c1cccc3cccc-2c13`, the outcome was inactive.

Regarding `ClCCOCCCl`, the outcome was inactive.

Regarding `ClC1=C(Cl)C2(Cl)C3C(Cl)C=CC3C1(Cl)C2(Cl)Cl` (stereo not given), the concentration at half-maximal activity (AC50) was 34.7 µM (active).

Regarding `Oc1ccccc1Cl`, the result was inactive.

Take `Oc1ccc2ccc3cccc4ccc1c2c34`: the half-maximal activity concentration (AC50) is 30.4 µM (active).

As to `[Cl-].[Cl-].[Hg+2]`, the AC50 is 30 µM (active).

For `CS(=O)(=O)NC(=O)c1cc(Oc2ccc(C(F)(F)F)cc2Cl)ccc1[N+](=O)[O-]`, the outcome was inactive.

For the compound `CCN(CC)CCO`, the outcome was inactive.

On to `Nc1ccc(Cc2ccc(N)cc2)cc1`, for which the outcome was inactive.

For the compound `CC(C)(O)c1cnn2c(-c3ccc(F)c(-c4c(F)cccc4C#N)c3)cnc2n1`, the result was inactive.

`Clc1ccc(C(c2ccc(Cl)cc2)C(Cl)(Cl)Cl)cc1`: the half-maximal activity concentration (AC50) was 31 µM (active).

`Clc1ccccc1Cl`: the result was inactive.

For the compound `Nc1cc(Cl)cc(C(=O)O)c1Cl`, the outcome was inactive.

As for `CC(O)CCO` (stereo not given), the result was inactive.

For `Cc1cc(N=Nc2ccccc2C)ccc1N`, the AC50 is 1.95 µM (active).

With `C=CCc1ccc2c(c1)OCO2`, the result was inactive.

For the compound `CCCCC(CC)COC(=O)c1ccc(C(=O)OCC(CC)CCCC)c(C(=O)OCC(CC)CCCC)c1` (stereo not given), the result was inactive.

As to `CNC(=O)Oc1cccc2c1OC(C)(C)C2`, the outcome was inactive.
